Source: PubChem BioAssay (NCATS)
Activity calls are given as the source filed them. Calls come from the whole dose curve. Numbered stars: 1 amine (or outer) side, 2 acyl side, 3 side chain; on linkers, the order of the positions; unused ones are H or OH. Bridge positions count the residues as written; N and C are the ends. Square brackets hold non-standard residues; d marks the D form. Peptide text beside a SMILES is read from it. I, II: the chains in the order shown. Actinocin(9to1) = Cc1c2oc3c(C)ccc(C(=O)[*:1])c3nc-2c(C(=O)[*:2])c(N)c1=O; NMeV = CN[C@H](C(=O)O)C(C)C; Sar = CNCC(=O)O

Conditions: Ebola virus entry cell assay, ratio channel

| Compound | outcome | AC50 |
| --- | --- | --- |
| CC(S)C(=O)NCC(=O)O (centres undefined) | inactive |  |
| CC(=O)Oc1ccccc1C(=O)Nc1ncc([N+](=O)[O-])s1 | inactive |  |
| CN(C)[C@@H]1C(=O)C(C(N)=O)=C(O)[C@@]2(O)C(=O)C3=C(O)c4c(O)ccc(Cl)c4[C@@H](O)[C@H]3C[C@@H]12 | inactive |  |
| CC(N)C12CC3CC(CC(C3)C1)C2 (centres undefined) | inactive |  |
| CNS(=O)(=O)CCc1ccc2[nH]cc(C3CCN(C)CC3)c2c1 | inactive |  |
| O=C1CCc2cc(OCCCCc3nnnn3C3CCCCC3)ccc2N1 | inactive |  |
| Nc1nc(=S)c2[nH]cnc2[nH]1 | inactive |  |
| CCOC(=O)Nc1ccc2c(c1)N(C(=O)CCN1CCOCC1)c1ccccc1S2 | inactive |  |
| COc1cc2c(c(OC)c1OC)-c1ccc(OC)c(=O)cc1[C@@H](NC(C)=O)CC2 |  | 0.316 µM (active) |
| CN(C)CCc1c[nH]c2ccc(CS(=O)(=O)N3CCCC3)cc12 | inactive |  |
| Cc1nc2n(c(=O)c1CCN1CCC(c3noc4cc(F)ccc34)CC1)CCCC2 | inactive |  |
| C[C@H]1O[C@H](O[C@H]2[C@H](O)[C@@H](O)[C@@H](O[C@H]3[C@H](O)[C@@H](O)[C@H](O)O[C@@H]3CO)O[C@@H]2CO)[C@H](O)[C@@H](O)[C@@H]1N[C@H]1C=C(CO)[C@@H](O)[C@H](O)[C@H]1O | inactive |  |
| O=C1C(=O)c2ccccc2C(O)=C1C1CCC(c2ccc(Cl)cc2)CC1 (centres undefined) | inactive |  |
| CN(C)c1cc(NC(=O)CNC(C)(C)C)c(O)c2c1C[C@@H]1C[C@H]3[C@H](N(C)C)C(=O)C(C(N)=O)=C(O)[C@@]3(O)C(=O)C1=C2O | inactive |  |
| CCN1CCN(C(=O)N[C@@H](C(=O)N[C@@H]2C(=O)N3C(C(=O)O)=C(CSc4nnnn4C)CS[C@H]23)c2ccc(O)cc2)C(=O)C1=O | inactive |  |
| Cc1ccc(C(=O)c2cc(O)c(O)c([N+](=O)[O-])c2)cc1 | inactive |  |
| O=C1Cc2cc(CCN3CCN(c4nsc5ccccc45)CC3)c(Cl)cc2N1 |  | 15.8 µM (active) |
| Nc1nc(F)nc2c1ncn2[C@@H]1O[C@H](CO)[C@@H](O)[C@@H]1O | inactive |  |
| CN(C)c1ccc(O)c2c1C[C@H]1C[C@H]3[C@H](N(C)C)C(=O)C(C(N)=O)=C(O)[C@@]3(O)C(=O)C1=C2O | inactive |  |
| Cc1c2oc3c(C)ccc(C(=O)N[C@@H]4C(=O)N[C@H](C(C)C)C(=O)N5CCC[C@H]5C(=O)N(C)CC(=O)N(C)[C@@H](C(C)C)C(=O)O[C@@H]4C)c3nc-2c(C(=O)N[C@@H]2C(=O)N[C@H](C(C)C)C(=O)N3CCC[C@H]3C(=O)N(C)CC(=O)N(C)[C@@H](C(C)C)C(=O)O[C@@H]2C)c(N)c1=O (I: T[dV]P[Sar][NMeV] / II: T[dV]P[Sar][NMeV]; ester I:1-I:C, II:1-II:C; linker I:N-II:N via Actinocin(9to1)) | inactive |  |

| Compound | outcome | AC50 |
| --- | --- | --- |
| Cc1ccc(O)c([C@H](CCN(C(C)C)C(C)C)c2ccccc2)c1 |  | 11.2 µM (active) |
| NCCCC(O)(P(=O)(O)O)P(=O)(O)O |  | 3.98 µM (active) |
| CC(C)(C)NC(=O)[C@H]1CC[C@H]2[C@@H]3CC[C@H]4NC(=O)C=C[C@]4(C)[C@H]3CC[C@]12C | inactive |  |
| CNCC[C@@H](Oc1ccccc1C)c1ccccc1 |  | 17.8 µM (active) |
| Cc1cnc(C(=O)NCCc2ccc(S(=O)(=O)NC(=O)NC3CCCCC3)cc2)cn1 | inactive |  |
| CN1C(CCl)Nc2cc(Cl)c(S(N)(=O)=O)cc2S1(=O)=O (centres undefined) | inactive |  |
| NC[C@H](O)c1ccc(O)c(O)c1 | inactive |  |
| CC[C@]1(O)C[C@@H]2CN(CCc3c([nH]c4ccccc34)[C@@](C(=O)OC)(c3cc4c(cc3OC)N(C)[C@H]3[C@@](O)(C(=O)OC)[C@H](OC(C)=O)[C@]5(CC)C=CCN6CC[C@]43[C@@H]65)C2)C1 |  | 0.01 µM (active) |
| COC(=O)N[C@H](C(=O)N[C@@H](Cc1ccccc1)[C@@H](O)CN(Cc1ccc(-c2ccccn2)cc1)NC(=O)[C@@H](NC(=O)OC)C(C)(C)C)C(C)(C)C | inactive |  |
| COc1ccccc1OCC(O)COC(N)=O (centres undefined) | inactive |  |
| CC(C)C1CCC(C(=O)N[C@H](Cc2ccccc2)C(=O)O)CC1 (some centres undefined) | inactive |  |
| Clc1ccc2c(c1)C(N1CCNCC1)=Nc1ccccc1O2 |  | 12.6 µM (active) |
| Cc1ccccc1N1C(=O)c2cc(S(N)(=O)=O)c(Cl)cc2NC1C (centres undefined) | inactive |  |
| CCc1c2c(nc3ccc(OC(=O)N4CCC(N5CCCCC5)CC4)cc13)-c1cc3c(c(=O)n1C2)COC(=O)[C@]3(O)CC | inactive |  |
| Fc1ccc([C@@H]2CCNC[C@H]2COc2ccc3c(c2)OCO3)cc1 |  | 5.01 µM (active) |
| CN(C)/N=N/c1nc[nH]c1C(N)=O | inactive |  |
| CN(C)CCCN1c2ccccc2Sc2ccc(Cl)cc21 |  | 10 µM (active) |
| COC(=O)Nc1nc2ccc(C(=O)c3ccccc3)cc2[nH]1 |  | 5.62 µM (active) |
| CCCSc1ccc2nc(NC(=O)OC)[nH]c2c1 |  | 8.91 µM (active) |
